Among the data in PubChem BioAssay are z-score values, retold here.

The test can be described thus: viability profiling in RPMI8226 myeloma cells – cell-based, resazurin fluorescence, basal, 24 h, PK04 Diversity Set, profiling panel (AID 1180).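 Further: RPMI8826 multiple myeloma cell line at 5000 cells per well; test concentration not given here.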 To be noted: higher = more signal. (In general: Resazurin is reduced to fluorescent resorufin, in cell work by metabolically active cells.)
For the molecule `COCCOC(=O)N1C(=O)[C@@]2(c3cc(C#Cc4ccc(OC)cc4)ccc31)[C@H](C(=O)N1CCCCCCC1)[C@H]1C(=O)O[C@H](c3ccccc3)[C@H](c3ccccc3)N1[C@@H]2c1ccc(O)cc1`, the z-score was -0.206.
The molecule `CN(C)C(=O)[C@]1(CCC(=O)OC(C)(C)C)N=C(c2ccc(OCCCO)cc2)O[C@@H]1c1ccccc1` yielded a z-score of 0.448.
`COC(=O)c1c(CC[C@@H](CO)NC(=O)N[C@H](Cn2cc(-c3ccccc3C)nn2)C(C)C)oc(C(C)=O)c1C(=O)OC` had a z-score of -0.371.
Molecule `Cc1ccc(S[C@]2(C(=O)O)CC(=O)N(Cc3ccccc3Cl)[C@@H]2c2ccc(CO)cc2)cc1` gave a z-score of 0.148.
`COCCOC(=O)N1C(=O)[C@@]2(c3ccccc31)[C@H](C(=O)N1CCN(c3ncccn3)CC1)[C@H]1C(=O)O[C@H](c3ccccc3)[C@H](c3ccccc3)N1[C@@H]2c1ccc(OCCO)cc1` showed a z-score of 0.253.
With `COCCOC(=O)N1C(=O)[C@@]2(c3cc(C#Cc4ccc(OC)cc4)ccc31)[C@H](C(=O)N1CCN(c3ncccn3)CC1)[C@H]1C(=O)O[C@H](c3ccccc3)[C@H](c3ccccc3)N1[C@@H]2c1ccccc1OCCO`, the z-score turned out to be 0.35.
For `NCCCCCNC(=O)[C@@H]1C[C@@H]2C(=O)N[C@@H](CCCCN)C(=O)N2[C@@H]1c1cccc(OCCO)c1` the value was 1; for `COc1ccc([Si](C)(C)[C@H]2[C@H](CCn3cc([C@H](O)c4ccccc4)nn3)O[C@@]3(C(=O)N(Cc4ccc(N5CCC5=O)cc4)c4ccccc43)[C@@H]2C)cc1`, -0.0897.
As for `O=C1C[C@@](C(=O)NCC(F)(F)F)(c2ccc([N+](=O)[O-])cc2)[C@@H](c2ccc(CO)cc2)N1C1CCCCC1`, the z-score is -0.12.
With `C#CCNC(=O)[C@H](Cc1ccccc1)NC(=O)[C@@H](N=[N+]=[N-])C(C)C`, the z-score is 0.816.
Turning to `C[C@H]1C2=C3C(CC[C@H]4C(OCc5ccc(F)cc5C(F)(F)F)OC[C@](C)([C@@H]34)N(C(=O)OC(C)(C)C)C2)C2COC(=O)OCC21` (stereo partly specified), the z-score is -1.18.
Consider `CC(C)(C)OC(=O)CC[C@]1(C(=O)N2CCOCC2)N=C(c2ccc(OCCCO)cc2)O[C@H]1c1ccccc1`, for which the z-score came to 0.48.
`COc1ccc([Si](C)(C)[C@H]2[C@H](CCn3cc([C@H](O)c4ccccc4)nn3)O[C@@]3(C(=O)N(Cc4cccc(N5C(=O)c6cccc7cccc5c67)c4)c4ccccc43)[C@@H]2C)cc1` yielded a z-score of -1.47.
As for `C=C(C(=O)CC[C@H](OC(=O)c1cccnc1)c1ccc(CO)o1)C(C)C`, the z-score was -0.74.
Turning to `C=CC1c2cc(O)c(OC)cc2CCN1Cc1sc2ccccc2c1Cl` (stereo unspecified), the z-score was -0.802.
`CC(C)(C)OC(=O)CC[C@@]1(C(=O)O)N=C(c2ccc(OCCCO)cc2)O[C@@H]1c1ccccc1CN=[N+]=[N-]` displayed a z-score of -1.09.
For the molecule `CC=CC(O)C1C=CC2C(=O)N(C)C(=O)C2N1N1CCCCC1` (stereo unspecified), the z-score is -1.36.
For `CO[C@H]1O[C@H](CO)[C@@H](OC(=O)Nc2ccccc2-c2ccccc2)[C@H](OC(=O)Nc2ccc3c(c2)OCO3)[C@@H]1OC(=O)Nc1ccc2c(c1)OCO2`, the z-score is -1.12.
In turn, `O=C1NCC(=O)N2[C@@H]1C[C@@H](C(=O)O)[C@H]2c1ccc(O)cc1` returned a z-score of 0.205.
To `C[C@@H](OCc1ccccc1)C1NC(=O)[C@@]23C(=O)N[C@@H](Cc4ccccc4)C2[C@H](C)[C@@]2(C)O[C@H]2C3/C=C/C/C=C\CNC(=O)CNC1=O` (stereo partly specified) belongs -0.724; to `CCOC(=O)[C@H]1C/C=C/C[C@H](C(=O)OCC)C(=O)O[C@H]2[C@@H](OC)O[C@H](CO)[C@@H](OC(=O)CCc3ccccc3)[C@@H]2OC1=O`, 0.116.
Turning to `C=C(CCCC)/C(=C/C[C@@H](OC(C)=O)c1ccc(CO)o1)c1cc(C(=O)OC)ccc1OC`, the z-score stood at 0.0716.
In turn, `C=CCOC(=O)[C@@H]1[C@H]2C(=O)O[C@H](c3ccccc3)[C@H](c3ccccc3)N2[C@H](c2ccc(OCCOC(=O)[C@H]3C[C@H]4C(=O)N[C@@H](CCCC[N+](C)(C)C)C(=O)N4[C@H]3c3ccc(O)cc3)cc2)[C@@]12C(=O)Nc1ccc(I)cc12` gave a z-score of -0.578.
With `COC1(C)CN(Cc2ccccc2Br)[C@H](/C=C/c2ccccc2)[C@H](Cc2ccccc2)O1` (stereo partly specified), the z-score was found to be 1.2.
For `C=CCN1C(=O)[C@]2(CC=C)N=C(c3ccc(OCCCO)cc3)O[C@@H]2c2ccccc21` the value was -3.09; for `CCCC=C(CCC)[C@@H](NP(=O)(c1ccccc1)c1ccccc1)c1ccc(C(F)(F)F)cc1`, 0.495; for `CC(C)N1C(=O)[C@@]2(c3ccc([N+](=O)[O-])cc3)CC(=O)N(C3CCCCC3)[C@@H]2c2ccc(CO)cc21`, 0.833.
With `CON(C)C(=O)C=C1C[C@@H](c2cccc(Cl)c2)O[C@@H](c2cccc(Cl)c2)O1`, the z-score amounted to 0.515.
For `[N-]=[N+]=NCc1ccccc1C[C@@]1(C(N)=O)N=C(c2ccc(OCCCO)cc2)O[C@@H]1c1ccccc1CN=[N+]=[N-]` the value was 0.0178.
Turning to `O=C(O)[C@H]1C[C@H]2C(=O)N3CCC[C@H]3C(=O)N2[C@H]1c1cccc(OCCO)c1`, the z-score turned out to be 0.268.
Molecule `C=C(CCCC)C(=O)CC[C@@H](OC(=O)c1ccccc1-c1ccccc1C(=O)O)c1cccc(OCCO)c1` had a z-score of -0.301.
As to `[N-]=[N+]=NCc1ccccc1C[C@]1(C(=O)NCC(O)CO)N=C(c2ccc(OCCCO)cc2)O[C@H]1c1ccccc1CN=[N+]=[N-]` (stereo partly specified), the z-score is -0.881.
`C=CCNC(=O)[C@@H]1[C@H]2C(=O)O[C@H](c3ccccc3)[C@H](c3ccccc3)N2[C@H](c2ccc(OCCO)cc2)[C@@]12C(=O)N(C(=O)OCCOC)c1ccc(C#CC3=CCCCC3)cc12` had a z-score of -1.66.
Molecule `O=C1OCCC=C[C@H]2OC34C=CCN(c5ccc(Cl)cc5)C(=O)[C@H]3N(CCCCCO)C(=O)[C@@H]4C12` (stereo partly specified) had a z-score of 0.599.
To `COc1c(C)cc(-c2cc3c(c(-c4ccccc4)n2)[Si](C(C)C)(C(C)C)OC3)cc1C` belongs 0.798; to `CCCCN1CC=CC23O[C@@H]4/C=C\CCC(C)OC(=O)C4[C@H]2C(=O)N(CCCCCCO)[C@@H]3C1=O` (stereo partly specified), 0.981.
